pPAFAH inh – pPAFAH enzyme inhibitors, primary screen, biochemical, fluorescence polarization, human; Platelet-activating factor acetylhydrolase (Homo sapiens), Q13093; recombinant pPAFAH, FP-rhodamine probe fluorescence polarization; inhibition, % at 3.39 µM; 330,000 compounds, 1.5% hits; AID 463082, 2010;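 active = inhibition above the mean inhibition across the screen plus 3 SD, cut at about 25% in these data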;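 also: inhibitors block binding of the rhodamine activity-based probe so polarization drops; 0% = enzyme with DMSO and 100% = wells lacking pPAFAH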
Target sequence (Q13093 whole entry, looked up): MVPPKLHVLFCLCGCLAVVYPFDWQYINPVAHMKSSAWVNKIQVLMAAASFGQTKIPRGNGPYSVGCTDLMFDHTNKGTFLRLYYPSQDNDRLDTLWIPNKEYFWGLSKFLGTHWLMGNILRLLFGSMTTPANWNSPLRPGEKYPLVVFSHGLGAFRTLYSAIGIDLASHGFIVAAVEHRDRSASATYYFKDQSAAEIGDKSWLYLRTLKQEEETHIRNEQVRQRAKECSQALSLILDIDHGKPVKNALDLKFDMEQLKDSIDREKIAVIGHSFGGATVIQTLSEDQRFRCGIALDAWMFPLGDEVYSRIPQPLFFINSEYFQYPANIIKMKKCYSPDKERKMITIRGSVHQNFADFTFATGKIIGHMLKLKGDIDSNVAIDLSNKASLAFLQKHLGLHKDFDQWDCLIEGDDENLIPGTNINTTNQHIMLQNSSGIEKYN
PAFAH1B2 inh – PAFAH1B2 enzyme inhibitors, primary screen, biochemical, fluorescence polarization, human. recombinant PAFAH1B2, FP-rhodamine activity probe. 340,000 compounds, 1.2% hits. AID 492953, 2010. inhibition, % at 3.39 µM. Platelet-activating factor acetylhydrolase IB subunit alpha2 (Homo sapiens), P68402;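 active = inhibition above the mean of all tested compounds plus 3 SD, cut at about 24% in these data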;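 also: 0% = enzyme with DMSO and 100% = wells lacking PAFAH1B2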
Target sequence (P68402 whole entry, looked up): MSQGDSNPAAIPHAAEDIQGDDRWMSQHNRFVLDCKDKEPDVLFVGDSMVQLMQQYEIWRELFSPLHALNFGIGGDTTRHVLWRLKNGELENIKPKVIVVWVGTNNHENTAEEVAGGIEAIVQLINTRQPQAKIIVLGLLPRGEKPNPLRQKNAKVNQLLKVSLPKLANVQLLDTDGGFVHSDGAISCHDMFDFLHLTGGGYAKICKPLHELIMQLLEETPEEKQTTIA
PAFAH2 inh – PAFAH2 enzyme inhibitors, primary screen, biochemical, fluorescence polarization, human; inhibition, % at 3.39 µM; AID 492956, 2010; recombinant PAFAH2, FP-rhodamine activity probe; 340,000 compounds, 0.99% hits; Platelet-activating factor acetylhydrolase 2, cytoplasmic (Homo sapiens), Q99487;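 active = inhibition above the mean over all tested compounds plus 3 SD, cut at about 30% in these data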;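 also: inhibitors block probe labeling of enzyme so polarization drops; 0% = enzyme with DMSO and 100% = wells lacking PAFAH2 protein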
PAFAH1B3 FP inh – PAFAH1B3 enzyme inhibitors, primary screen, biochemical, fluorescence polarization, human | Platelet-activating factor acetylhydrolase IB subunit alpha1 (Homo sapiens), Q15102 | recombinant PAFAH1B3, FP-rhodamine probe | inhibition, % at 3.39 µM | 340,000 compounds, 0.28% hits | AID 492972, 2010;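 active = inhibition above the screen-wide average of all tested compounds plus 3 SD, cut at about 25% in these data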;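 also: 0% = enzyme with DMSO only and 100% = wells lacking PAFAH1B3 protein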
M18AAP inhibitor – PfM18AAP inhibitors, malaria aminopeptidase, primary screen, biochemical, QFRET, recombinant enzyme; M18 aspartyl aminopeptidase (Plasmodium falciparum 3D7); H-Glu-NHMec fluorogenic cleavage; inhibition, % at 7.35 µM; 290,000 compounds, 1.2% hits;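 active = inhibition above the campaign mean inhibition over all tested compounds plus 3 SD, cut at about 28% in these data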;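 also: 0% = plate median of test compound wells and 100% = 2 mM ZnCl2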
DSG3 Ab inh – inhibitors of pemphigus antibody binding to DSG3, primary screen, biochemical, bead-based, flow cytometry, scFv-GFP | DSG3-coupled beads, scFv-anti-DSG3-GFP binding; active compounds read low | binding (percent of control), % at 10 µM | Desmoglein-3 (Homo sapiens), P32926 | 310,000 compounds, 0.48% hits;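 active = binding more than 3 SD below its plate's average and above zero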;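 also: hits lower antibody fragment binding to DSG3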
* marks the source's active call; other numbers are inactive results; ! = a repeat was not active. Shown are actives, neighbours in structure and some others; about 3.8% of the full set was active somewhere.

Results for COc1ccc2ccccc2c1C=NN1CCCCC1 ?
DSG3 Ab inh: 103

Results for COc1ccccc1-n1cnc2cc(NS(=O)(=O)c3ccc(Br)cc3)ccc21 ?
pPAFAH inh: 4; PAFAH1B2 inh: 25*; PAFAH2 inh: 0; PAFAH1B3 FP inh: 6; M18AAP inhibitor: -16; DSG3 Ab inh: 92

What do the screens show for `CCN(CC)C(=O)C1CCN(Cc2ccc(OCc3ccccc3)c(OC)c2)CC1`?
pPAFAH inh: 3; PAFAH1B2 inh: -1; PAFAH2 inh: -11; PAFAH1B3 FP inh: 7; M18AAP inhibitor: 2; DSG3 Ab inh: 114

How did COc1ccc(Oc2coc3cc(OC(=O)N4CCOCC4)ccc3c2=O)cc1 do in these assays?
pPAFAH inh: 34*; PAFAH1B2 inh: -4; PAFAH2 inh: 9; PAFAH1B3 FP inh: -4; M18AAP inhibitor: -3; DSG3 Ab inh: 98

What do the screens show for `O=[N+]([O-])c1ccc(NCCNc2ccc([N+](=O)[O-])cc2)cc1`?
PAFAH1B2 inh: 6; PAFAH2 inh: -2; PAFAH1B3 FP inh: 7; DSG3 Ab inh: -6.8*

How did O=C(Nc1ccnn1C1CCN(Cc2ccc(CO)o2)CC1)c1ccccc1 do in these assays?
pPAFAH inh: -1; PAFAH1B2 inh: 2; PAFAH2 inh: -21; PAFAH1B3 FP inh: -3; M18AAP inhibitor: 4; DSG3 Ab inh: 96

How did CCOC(=O)C1CCN(C(=O)CCCOc2ccccc2)CC1 do in these assays?
pPAFAH inh: 3; PAFAH1B2 inh: 8; PAFAH2 inh: -3; PAFAH1B3 FP inh: 11; M18AAP inhibitor: -7; DSG3 Ab inh: 108

How did C[C@H]1CN([C@@H](C)CO)S(=O)(=O)c2ccc(Br)cc2O[C@H]1CN(C)C(=O)Cc1ccccn1 do in these assays?
DSG3 Ab inh: 104

What do the screens show for `CC1C/C(=C/c2ccco2)C(=O)/C(=C/c2ccco2)C1` (centres undefined)?
pPAFAH inh: 48*; M18AAP inhibitor: 15

What do the screens show for `COc1cccc(NC(=O)COC(=O)CCC2CCCC2)c1`?
pPAFAH inh: 28*; PAFAH1B2 inh: 5; PAFAH2 inh: 19; PAFAH1B3 FP inh: 0; DSG3 Ab inh: 101

Results for CN(c1ccc(Cl)cc1)c1cc(=O)n(C)c2ccccc12 ?
pPAFAH inh: 2; PAFAH1B2 inh: 29*; PAFAH2 inh: -4; PAFAH1B3 FP inh: 1; M18AAP inhibitor: 0; DSG3 Ab inh: 92

Results for CC1CCN(S(=O)(=O)N2CCC(C(=O)NCc3ccc(F)cc3Cl)CC2)CC1 ?
DSG3 Ab inh: 95

What do the screens show for `Cc1ccc(C(=O)Nc2nnc(CC(=O)N/N=C/c3ccncc3)s2)cc1`?
pPAFAH inh: -2; PAFAH1B2 inh: 5; PAFAH2 inh: -8; PAFAH1B3 FP inh: 3; M18AAP inhibitor: 5; DSG3 Ab inh: 100

How did Cc1ccc(C2C(C#N)=C(N)Oc3cc(N)ccc32)cc1 (centres undefined) do in these assays?
pPAFAH inh: 27*; PAFAH1B2 inh: 5; PAFAH2 inh: -1; PAFAH1B3 FP inh: -2; M18AAP inhibitor: 7; DSG3 Ab inh: 102

How did C/C(=N\NC(=O)c1ccccc1)C1C2C=CC(C2)C1(C)C (centres undefined) do in these assays?
pPAFAH inh: -1; PAFAH1B2 inh: 3; PAFAH2 inh: -4; PAFAH1B3 FP inh: 2; M18AAP inhibitor: 2

What do the screens show for `COc1cc(Cl)ccc1OCc1cc(C(=O)N(C)CC2CCCCO2)no1` (centres undefined)?
pPAFAH inh: 4; PAFAH1B2 inh: -4; PAFAH2 inh: 6; PAFAH1B3 FP inh: 2; M18AAP inhibitor: -12; DSG3 Ab inh: 99

What do the screens show for `CSCCC(NC(=O)c1ccccc1Br)C(=O)NCC1CCCCC1` (centres undefined)?
pPAFAH inh: -2; PAFAH1B2 inh: 2; PAFAH2 inh: 2; PAFAH1B3 FP inh: -5; M18AAP inhibitor: 2; DSG3 Ab inh: 106*

How did CSc1nc2ccc(NS(=O)(=O)c3ccc4c(c3)OCCO4)cc2s1 do in these assays?
pPAFAH inh: 30*; PAFAH1B2 inh: 0; PAFAH2 inh: -1; PAFAH1B3 FP inh: 4; M18AAP inhibitor: -8; DSG3 Ab inh: 113

How did CC(=O)Nc1cccc(NC(=O)NC2CC(=O)N(c3ccc4c(c3)OCCO4)C2)c1 (centres undefined) do in these assays?
DSG3 Ab inh: 110

What do the screens show for `CC1=NN(c2ccc(Br)cc2)C(=O)/C1=C/c1ccc(-c2ccccc2C(=O)O)o1`?
pPAFAH inh: 0; PAFAH1B2 inh: -3; PAFAH2 inh: 16; PAFAH1B3 FP inh: 5; M18AAP inhibitor: -6; DSG3 Ab inh: 115

How did CC1(c2nnc(-c3ccc(F)cc3)o2)CC(c2cccnc2)=NO1 (centres undefined) do in these assays?
pPAFAH inh: 1; PAFAH1B2 inh: 5; PAFAH2 inh: 4; PAFAH1B3 FP inh: 15; DSG3 Ab inh: 101

Results for COc1ccc(Nc2nc(N)c(C(=O)c3ccc(OC)cc3)s2)cc1 ?
pPAFAH inh: 26*; PAFAH1B2 inh: 6; PAFAH2 inh: 6; PAFAH1B3 FP inh: -19; M18AAP inhibitor: -5; DSG3 Ab inh: 103

What do the screens show for `CCOC(=O)C(=O)c1csc(NC(=O)COc2ccc(N(C)S(=O)(=O)c3ccc(F)cc3)cc2)n1`?
pPAFAH inh: 2; PAFAH1B2 inh: -3; PAFAH2 inh: 5; PAFAH1B3 FP inh: -4; M18AAP inhibitor: 3; DSG3 Ab inh: 73*

How did S=C1NCCOCCOCCOCCN1 do in these assays?
pPAFAH inh: 1; PAFAH1B2 inh: 1; PAFAH2 inh: -5; PAFAH1B3 FP inh: -1; M18AAP inhibitor: -15

How did CCOC(=O)CSc1nc2c(sc(=S)n2-c2ccccc2)c(=O)n1-c1ccc(OC)cc1OC do in these assays?
pPAFAH inh: 7; PAFAH1B2 inh: 3; PAFAH2 inh: 8; PAFAH1B3 FP inh: 3; M18AAP inhibitor: 30*; DSG3 Ab inh: 104

What do the screens show for `COc1cc(-c2ccc3oc(-c4cccc(C)c4)c(C#CC4(O)CCCCC4)c3c2)cc(OC)c1OC`?
pPAFAH inh: 27*; PAFAH1B2 inh: -3; PAFAH2 inh: -8; PAFAH1B3 FP inh: -7; DSG3 Ab inh: 103

What do the screens show for `CC(NC(=O)c1cccc(S(=O)(=O)N2CCCCCC2)c1)c1ccccc1` (centres undefined)?
pPAFAH inh: 5; PAFAH1B2 inh: 25*; PAFAH2 inh: 5; PAFAH1B3 FP inh: -3; DSG3 Ab inh: 101

From PubChem
